High-throughput results as filed in PubChem.
IL1B secr inh = inflammasome signaling inhibition, IL-1 beta readout. 360,000 compounds, 4.7% hits. AID 743279. activity change, % at 57.5 µM. THP-1 LPS/ATP IL-1B secretion, AlphaLISA, 16 h; active compounds read low; in the data active = activity change below about -50%; inconclusive = mostly about -30% to -49%; note: % is set by controls: 0 for no effect and ±100 for the full control effect
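THP-1 cells pretreated 1 hr with compounds (up to 57.5 uM final), then stimulated with LPS (250 ng/mL final) plus ATP (1.25 mM final); secreted IL-1B measured by AlphaLISA after 16 hr, decreased signal indicating inhibition.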
TDP1 cell CPT = DT40-hTDP1 cell growth loss with CPT | chicken DT40 Tdp1-/-;hTDP1 cells + 20 nM CPT, ATP luminescence, 48 h | Potency, µM (series often up to 46.2 µM), for inactives: top-dose activity change, negative = growth inhibition, most hits filed as inhibitors | 420,000 compounds, 12% hits; note: potency is the fitted concentration of half-maximal effect; % is set by controls: 0 for no effect and ±100 for the full control effect; nearly all actives have a fitted effect of over 55% in size
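Chicken DT40 Tdp1-/- cells stably complemented with human TDP1 were seeded at 400 cells/well in medium containing 20 nM camptothecin, exposed to pin-transferred compounds, and grown at 37 °C for at least 48 hr. Viability was read as ATP luminescence.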
TDP1 cell noCPT = qHTS for Inhibitors of human tyrosyl-DNA phosphodiesterase 1 (TDP1): qHTS in cells in absence of CPT; DT40 Tdp1-/- hTDP1 cells, no CPT, ATP luminescence, 48 h; Potency, µM (titrated, usually from 46.2 µM), without a hit: at the top dose activity change, negative = growth inhibition, actives largely listed as inhibitors; 420,000 compounds, 15% hits; AID 686978, 2013; note: potency is the fitted concentration of half-maximal effect; % is set by controls: 0 for no effect and ±100 for the full control effect; nearly all actives have a fitted effect of over 55% in size
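Camptothecin absent (DMSO only). Human TDP1-complemented DT40 knockout cells, 400 cells/well, 37 °C for minimum 48 hr; ATP measured via CellTiter-Glo, 30 min dark incubation, luminescence.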
SW480 rerep = induces DNA re-replication in SW480 colon adenocarcinoma cells; SW480 DNA re-replication, Hoechst DNA content imaging, 48 h; Potency, µM (doses to about 46.1 µM), for inactives: at the highest dose re-replication activation, most hits filed as activators; 340,000 compounds, 1.8% hits; AID 624297; note: potency is the fitted concentration of half-maximal effect; % of control where 0% means no effect; nearly all actives have a fitted effect of over 55% in size
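Image-based read-out: total Hoechst fluorescence of nuclei (405 nm excitation, 500-530 nm emission), with hits raising the fraction of high-intensity nuclei. SW480 colon cells incubated 48 hr with compounds at 37 C.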
BCR signal inh = blocks chronic active B-cell receptor signaling; ABC-DLBCL IkBa-CBG/CBR reporter, luminescence ratio, 4 h; Potency, µM (highest dose often 46.1 µM), for inactives: at the highest dose activity change, negative = inhibition, hits mostly inhibitors; 340,000 compounds, 0.05% hits; active = well fitted inhibition curve with a large enough effect in the signal ratio, with a control signal flat, not every such curve was filed as active; inconclusive = small, poorly fitted or top-dose-only effect, or effect the other way, or a change in a side signal; the % refers to the signal ratio;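 note: potency is the fitted concentration of half-maximal effect; plate controls were basal doxycycline-induced cells for no effect and cells given 10 µM MG132 for full effect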
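TMD8 human ABC-DLBCL cells with doxycycline-inducible IκBα–green luciferase fusion and unfused red luciferase, in 0.5% FBS medium; compounds up to 46 uM, 4 h at 37C. Green/red luminescence ratio, filter-overlap corrected, fitted to concentration-response curves.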
MCF10A rereplic = inducers of DNA re-replication in MCF 10A breast cells | MCF 10A DNA re-replication, Hoechst nuclear intensity, 48 h | Potency, µM (series often up to 46.1 µM), inactives show top-dose activity, positive = re-replication, usual class: activators | 350,000 compounds, 2.9% hits; note: potency is the fitted concentration of half-maximal effect; % of control where 0% means no effect; nearly all actives have a fitted effect of over 50% in size
Starred values were filed as active, the others as inactive; ? = inconclusive; . = no result shown; ! = not active in a repeat; [ ] = dose if it differs, or a comment. Shown are actives, neighbours in structure and some others; about 19% of the full set was active somewhere. Unless noted, calls come from the whole dose curve; as a rule, active = well fitted curve in the direction sought with a large enough effect; inconclusive = small, poorly fitted or top-dose-only effect, or another doubt; inactive = no such curve, though single readings can be large; an effect the other way counts as inactive or inconclusive.

SMILES | IL1B secr inh | TDP1 cell CPT | TDP1 cell noCPT | SW480 rerep | BCR signal inh | MCF10A rereplic
Fc1ccc(-c2noc3ncnc(NCc4cccc(Cl)c4)c23)cc1 | . | -4% | ? | . | . | .
C[C@@]12CCC3[C@@](CCC4[C@@]3(C)CCC[C@@]4(C)C(=O)O)(CC1=O)C2 (some centres not stated) | 46 | 2% | -14% | -2%[9.22 µM] | 0% | 5%
COc1ccc(NC(=O)N2CCOCC2)cc1OC | 8 | 6% | 3% | 2% | -21% | 13%
COc1cc2sc3cc(NCc4ccc(C)o4)ccc3c(=O)c2cc1OC | -69* | ? | 15µM* | 27% | -2% | -35%
Nc1c(C(=O)N2CCCC2)sc2nc(-c3ccccc3)ccc12 | ? | -10% | -19% | 18µM* | -1% | 18µM*
CC1CCCN(C2(O)C(=O)Nc3ccc([N+](=O)[O-])cc32)C1 (configuration not stated) | 6 | 0% | -12% | 3% | 1% | -3%
COC(=O)[C@H](CCSC)NC(=O)N1CCN(c2cccc(C(F)(F)F)c2)CC1 | 1 | -30% | -12% | 6% | -5% | 27%
CCCOc1ccc(OC(=O)c2cn(-c3ccc(OC)cc3)c(=O)c3ccccc23)cc1 | . | ? | 16µM* | . | . | .
Cc1cccc(C)c1NC(=O)C(CCc1ccccc1)n1c(=O)c(-c2cc3ccccc3[nH]2)nc2ccccc21 (configuration not stated) | -12 | 7.3µM* | 6.5µM* | . | . | .
CCc1ccc(CN(C)C(=O)c2cc(COc3c(F)cccc3F)on2)cc1 | -58* | 23µM* | 16µM* | 1% | -3% | 18%
CCSc1nc2ccccc2c(=O)n1CCc1ccc(OC)c(OC)c1 | -6 | 13µM* | 12µM* | ? | ? | ?
Nn1c(-c2ccccc2)nc2ccccc2c1=O | 19 | -1% | -3% | 0% | 0% | -3%
O=C(/C=C/c1ccccc1Cl)Nc1ccncc1 | -22 | ? | ? | 3% | -3% | -20%
CC(=O)Nc1c(-c2ccccc2)c2cc(Br)ccc2[nH]c1=O | -29 | -1% | -4% | 5% | -9% | 0.73µM*
CCOc1ccc(C(=O)Nc2ccc(NC(=O)c3ccccc3)cc2)cc1Br | 14 | -12% | 10% | -38% | 1% | 1%
COc1cc(-c2cc(-c3ccc(F)cc3)nc(N)c2C#N)ccc1O | 1 | ? | ? | -1% | ? | -4%
CCOc1ccc(CN2CCNC(=O)C2CC(=O)NCc2csc(C(C)C)n2)cc1 (configuration not stated) | 10 | -17% | 13% | 4% | 9% | 4%
O=C(CNC(=O)c1ccc(Cl)cc1)NC1CCCCC1 | 0 | ? | -4% | 8.2µM* | 1% | 1%
CCOC(=O)C1(Cc2cccc(OC)c2)CCN(CCO)CC1 | 0 | 1% | 0% | -1% | -2% | 6%
Cc1ccc2c(c1)N(C(=O)CCC(=O)N1CCC(C(N)=O)CC1)CC(C)O2 (configuration not stated) | -5 | 26µM* | 5% | -2% | ? | -2%
N[C@@H](Cc1cc(I)c(Oc2ccc(O)c(I)c2)c(I)c1)C(=O)O | 63 | ? | ? | -7% | ? | 21µM*!
O=C1CC[C@@H](CN(Cc2ccccc2)Cc2cn[nH]c2-c2cc3ccccc3o2)N1 | -8 | 26µM* | 16µM* | -13% | ? | 12%
CN(C)c1nc(NCc2ccccc2)nc(N/N=C/c2ccc(Cl)cc2Cl)n1 | 39 | 23µM* | ? | 8% | 8% | 10%
CCCCCCCCNS(=O)(=O)CCNCCCC | ? | ? | 16µM* | -8% | . | -1%
CCN(CC)CCCNC1=C(Cl)C(=O)c2ccccc2C1=O | -110* | 3.3µM* | 4.1µM* | ? | ? | ?
SMILES | IL1B secr inh | TDP1 cell CPT | TDP1 cell noCPT | SW480 rerep | BCR signal inh | MCF10A rereplic
Cc1ccc(N=C2NC(=O)CS2)cc1C | -2 | 5% | -20% | -8% | ? | 20%
Oc1ccccc1Nc1ncnc2c1oc1ccccc12 | 43 | -21% | -29% | 1% | ? | ?
CCCCNCc1cc(Cl)c(OCCC)c(OCC)c1 | -64* | ? | ? | ? | ? | 6%
COc1nccnc1NS(=O)(=O)c1ccc(N=Cc2c(C)[nH]n(-c3ccc(C)c(C)c3)c2=O)cc1 | 12 | 8.2µM* | 9.2µM* | -1% | 5% | 1%
Cc1ccc(C(=O)Cc2cc3ccccc3oc2=O)c(C)c1 | -14 | -5% | ? | 7% | ? | -1%
CCOC(=O)CN(Cc1ccccc1)C(=O)OC(C)(C)C | . | . | . | . | 3% | .
COc1ccc(Cn2c(C(=O)O)c(CNCc3ccccc3F)c3ccc(OC)cc32)cc1 | . | ? | 16µM* | . | . | .
CC(=O)Nc1cccc(NC(=O)Cn2cnc3c2c(=O)n(C)c(=O)n3C)c1 | . | 0% | -3% | . | . | .
CCc1ccc(S(=O)(=O)c2nnn3c2nc(N2CCCC(C)C2)c2cc(Cl)ccc23)cc1 (configuration not stated) | . | ? | 7.3µM* | . | . | .
CN(C)S(=O)(=O)c1cccc(-c2nnc3n2CCCCC3)c1 | 40 | 0% | 1% | -6% | -3% | 13%
CN1CCN(C(=O)c2ccc(CSc3ccc(Cl)cc3)cc2)CC1 | -62* | 21µM* | 23µM* | 15% | 15% | 1%
COc1ccc(/C=C/C(=O)NC(=S)Nc2cc3oc4ccccc4c3cc2OC)cc1 | 40 | 9.2µM* | ? | 2% | 7% | -3%
CCOc1ccc(CNS(=O)(=O)c2ccc(-c3cc(C(F)(F)F)on3)s2)cc1 | . | ? | -30% | . | . | .
COC(=O)c1ccccc1-n1cc2c(c1-c1cccc(C)c1)c(=O)n(C)c(=O)n2C | . | 10µM* | 7.3µM* | . | . | .
COc1ccc(N/C=C(\C=C\C#N)S(=O)(=O)c2ccccc2)cc1 | -2 | 9% | 6% | ? | 3% | 3.7µM*
